Sampled rows, rich in hits. Any-hit rate of the full collection: about 19%.
TDP1 cell CPT: DT40-hTDP1 cell growth loss with CPT. AID 686979. Potency, µM (top dose mostly 46.2 µM), hits mostly inhibitors. hit rate 12% among 420,000. chicken DT40 Tdp1-/-;hTDP1 cells + 20 nM CPT, ATP luminescence, 48 h; further: nearly all actives have a fitted effect of over 55% in size
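Chicken DT40 Tdp1-/- cells stably complemented with human TDP1 were seeded at 400 cells/well in medium containing 20 nM camptothecin, exposed to pin-transferred compounds, and grown at 37 °C for at least 48 hr. Viability was read as ATP luminescence.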
KB-V1 cytotox: kills drug-selected multidrug resistant KB-V1 cells | KB-V1 MDR cells viability, CellTiter-Glo, 72 h | Potency, µM (series often up to 46.1 µM), usual class: cytotoxic | hit rate 3.4% among 400,000 | AID 1347076; further: nearly all actives have a fitted effect of over 60% in size
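Readout: CellTiter-Glo luminescence, 10 min after addition. Cells: KB-V1 MDR subline, 72 h at 37 degrees C with compound. Analysis: corrected, normalized data fitted to concentration-effect curves.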
HT1080-NT tox: kills 2HG-producing HT-1080-NT fibrosarcoma cells. HT-1080-NT fibrosarcoma viability, CellTiter-Glo ATP luminescence, 48 h. Potency, µM (doses to about 46.1 µM), usual class: cytotoxic. hit rate 1.6% among 360,000. AID 686970;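 further: NT is the 2HG producing partner of a matched IDH1 knockdown line; nearly all actives have a fitted effect of over 55% in size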
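Read-out is CellTiter-Glo luminescence after 10 minutes at room temperature, following 48 hours' compound treatment of HT-1080-NT cells (750 cells/well, RPMI, 5% FBS, 37 degrees C).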
KB-3-1 cytotox: kills parental KB-3-1 adenocarcinoma cells; KB-3-1 viability, CellTiter-Glo ATP luminescence, 72 h; Potency, µM (doses to about 46.1 µM), usual class: cytotoxic; hit rate 1.4% among 400,000; further: nearly all actives have a fitted effect of over 60% in size
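Here the drug-naive KB-3-1 line serves as comparator for MDR sub-line selectivity; cells received compound titrations, 72 h at 37 °C, then CellTiter-Glo readout.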
HT1080 IDH1KD tx: kills HT-1080 cells with IDH1 knockdown; HT-1080 IDH1 knockdown viability, ATP luminescence, 48 h; Potency, µM (top dose mostly 46.1 µM), usual class: cytotoxic; hit rate 2% among 360,000
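CellTiter-Glo luminescence after 48 h compound exposure at 37 degrees C of IDH1-knockdown HT-1080 cells in 5% FBS RPMI. %Activity scaled between DMSO wells and cell-free media wells, with curves fitted and assigned curve classes.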
DT40 TDP1 no CPT: qHTS for Inhibitors of human tyrosyl-DNA phosphodiesterase 1 (TDP1): qHTS in cells in absence of CPT; DT40 Tdp1-/- hTDP1 cells, no CPT, ATP luminescence, 48 h; Potency, µM (highest dose often 46.2 µM), hits mostly inhibitors; hit rate 15% among 420,000; further: nearly all actives have a fitted effect of over 55% in size
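Cells were dispensed at 400 per well, compounds added by pin tool, plates incubated ≥48 hr at 37 °C, then CellTiter-Glo added for 30 min at room temperature before luminescence reading. Line: DT40 Tdp1-/- complemented with hTDP1; camptothecin omitted.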
Hits are given with their value. The call rests on the fitted dose curve; in most records, active means well fitted curve in the direction sought with a large enough effect; inconclusive means small, poorly fitted or top-dose-only effect, or another doubt; inactive means no such curve, though single readings can be large; an effect the other way counts as inactive or inconclusive.

What do the screens show for `Cc1cccc(-c2nc(C(N)=O)c3c(n2)n(-c2ccc4c(c2)OCO4)c(=O)n3C)c1`?
TDP1 cell CPT: inconclusive; KB-V1 cytotox: inactive; KB-3-1 cytotox: inactive; DT40 TDP1 no CPT: 1.8µM

Results for CC(=O)Nc1cccc(NC(=O)c2ccc3c(c2)CCN3S(=O)(=O)c2ccccc2)c1 ?
TDP1 cell CPT: inconclusive; KB-V1 cytotox: inconclusive; HT1080-NT tox: inactive; KB-3-1 cytotox: inactive; HT1080 IDH1KD tx: inactive; DT40 TDP1 no CPT: inconclusive

What do the screens show for `O=[N+]([O-])c1ccc(C(O)CN2CCN(C/C=C/c3ccccc3)CC2)cc1` (stereo not drawn)?
TDP1 cell CPT: inconclusive; KB-V1 cytotox: inactive; HT1080-NT tox: inactive; KB-3-1 cytotox: inactive; HT1080 IDH1KD tx: inactive; DT40 TDP1 no CPT: 29µM

How did COc1ccccc1C(=O)Nc1cc2c(cc1N1CCCCC1)n(C)c(=O)n2C do in these assays?
TDP1 cell CPT: 5.8µM; KB-V1 cytotox: inactive; KB-3-1 cytotox: inactive; DT40 TDP1 no CPT: 13µM

How did COc1ccc(-c2nc3sc(CCNC(=O)c4ccccc4C)c(C)n3n2)cc1 do in these assays?
TDP1 cell CPT: inconclusive; KB-V1 cytotox: inactive; KB-3-1 cytotox: inactive; DT40 TDP1 no CPT: inconclusive

How did OB(O)c1csc2ccccc12 do in these assays?
TDP1 cell CPT: inactive; KB-V1 cytotox: inactive; KB-3-1 cytotox: inactive; DT40 TDP1 no CPT: 11µM

Results for O=C1C=C(c2ccccc2)CC(c2cccs2)C1n1cnc([N+](=O)[O-])c1 (stereo not drawn) ?
TDP1 cell CPT: inconclusive; KB-V1 cytotox: inactive; HT1080-NT tox: inactive; KB-3-1 cytotox: inactive; HT1080 IDH1KD tx: inactive; DT40 TDP1 no CPT: inconclusive

What do the screens show for `COc1cc(OC)c(NC(=O)Nc2sc3nc4n(c(=O)c3c2C)CCC(C)CC4)cc1Cl` (stereo not drawn)?
TDP1 cell CPT: 5.2µM; KB-V1 cytotox: inactive; KB-3-1 cytotox: inactive; DT40 TDP1 no CPT: 5.8µM

Results for COc1ccc(C(=O)N2CCCC(c3nc(SCc4ccccn4)ncc3C)C2)cc1F (stereo not drawn) ?
TDP1 cell CPT: 9.2µM; DT40 TDP1 no CPT: 7.3µM

Results for CC1CN(S(=O)(=O)c2ccc(C(=O)Nc3nnc(-c4ccco4)o3)cc2)CC(C)O1 (stereo not drawn) ?
TDP1 cell CPT: 23µM; KB-V1 cytotox: inconclusive; HT1080-NT tox: inactive; KB-3-1 cytotox: inconclusive; HT1080 IDH1KD tx: inactive; DT40 TDP1 no CPT: inconclusive

Results for O=C(N1CCN(c2cccc(Cl)c2)CC1)C1(S(=O)(=O)c2ccc(Cl)cc2)CC1 ?
TDP1 cell CPT: inactive; KB-V1 cytotox: inactive; HT1080-NT tox: inactive; KB-3-1 cytotox: inactive; HT1080 IDH1KD tx: inactive; DT40 TDP1 no CPT: inactive

What do the screens show for `COc1ccc(Cc2noc(CN3CCN(C4CCc5ccccc5C4)CC3)n2)cc1OC` (stereo not drawn)?
TDP1 cell CPT: inconclusive; KB-V1 cytotox: inactive; HT1080-NT tox: inactive; KB-3-1 cytotox: inactive; HT1080 IDH1KD tx: inconclusive; DT40 TDP1 no CPT: 20.6µM

Results for CCOC(=O)c1scc(-c2ccc(C)cc2)c1S(=O)(=O)N1CCN(c2ccccc2)CC1 ?
TDP1 cell CPT: 13µM; KB-V1 cytotox: inactive; KB-3-1 cytotox: inactive; DT40 TDP1 no CPT: 8.2µM

What do the screens show for `Cc1cc(C)n2c(SC(C)C(=O)NC3(C#N)CCCCC3)nnc2n1` (stereo not drawn)?
TDP1 cell CPT: inactive; KB-V1 cytotox: inactive; HT1080-NT tox: inactive; KB-3-1 cytotox: inactive; HT1080 IDH1KD tx: inactive; DT40 TDP1 no CPT: inactive

What do the screens show for `c1ccc(CN2C3=NCCCN3c3ccccc32)cc1`?
TDP1 cell CPT: inactive; KB-V1 cytotox: inactive; HT1080-NT tox: inactive; KB-3-1 cytotox: inconclusive; HT1080 IDH1KD tx: inactive; DT40 TDP1 no CPT: inactive

Results for Cc1ccc(NC(=O)Nc2nnc(-c3ccncc3)s2)cc1C ?
TDP1 cell CPT: 21µM; KB-V1 cytotox: inconclusive; HT1080-NT tox: inactive; KB-3-1 cytotox: inconclusive; HT1080 IDH1KD tx: inactive; DT40 TDP1 no CPT: 13µM

Compound activity from PubChem BioAssay.
